# Screens deposited in PubChem by Broad Institute.
# Only some compounds are listed: those with a hit (about 4% of all), similar ones and a draw of the others.
# ERAP1 HTS inh: ERAP1 (human) enzyme inhibition | Q9NZ08 | recombinant ERAP1, Leu-AMC fluorescence, 60 min | inhibition, % at 10.7 µM | hit rate 0.15% among 340,000;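 active = mean replicate inhibition of at least 30%, or all replicates individually reaching that 30% level; inactive = mean below 30% and not every replicate reaching it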;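 note: 0% = neutral control wells and 100% = L-leucinethiol positive control wells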
# MLL AF4-AF9 inh: inhibitors of human MLL-AF4/AF9 interaction | P42568 | AlphaScreen, biotin-AF4 peptide binding to FLAG-AF9 | inhibition, % at 10 µM | hit rate 0.47% among 350,000 | AID 651704;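 active = every replicate reaching a set inhibition limit, whatever the replicate mean, cut at about 25% in these data; inconclusive = mean inhibition reaches that limit but some replicates miss it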;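 note: 0% = plate neutral control median and 100% = total signal loss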
# FGF22 binding-1: shifts melting point of recombinant human FGF22; Q9HCT0; recombinant FGF22 thermal shift, SYPRO orange fluorescence; percent of sucrose octasulfate shift, DMSO zero; hit rate 1.5% among 340,000; activity (Tm shift, normalised), % at 9.99 µM;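 active = mean Tm shift, scaled 0 neutral to 100 positive control, at about 1.3% or above, every replicate too, limit read from the data; inconclusive = no clear call, values can overlap the other calls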
# Target sequence (Q9HCT0 whole entry, looked up): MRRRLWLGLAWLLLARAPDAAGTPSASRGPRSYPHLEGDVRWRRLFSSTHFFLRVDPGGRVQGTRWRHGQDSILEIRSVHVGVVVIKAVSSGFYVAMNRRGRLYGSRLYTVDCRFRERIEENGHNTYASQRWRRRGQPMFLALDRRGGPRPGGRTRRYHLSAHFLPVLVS
# RAD52 inh: inhibitors of human RAD52 DNA annealing; recombinant RAD52 DNA annealing, FRET fluorescence; P43351; inhibition, % at 18.7 µM; hit rate 0.46% among 360,000;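 active = every replicate showing at least 50% inhibition; inconclusive = mean inhibition at least 50% but not in every replicate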
# Target sequence (P43351 whole entry, looked up): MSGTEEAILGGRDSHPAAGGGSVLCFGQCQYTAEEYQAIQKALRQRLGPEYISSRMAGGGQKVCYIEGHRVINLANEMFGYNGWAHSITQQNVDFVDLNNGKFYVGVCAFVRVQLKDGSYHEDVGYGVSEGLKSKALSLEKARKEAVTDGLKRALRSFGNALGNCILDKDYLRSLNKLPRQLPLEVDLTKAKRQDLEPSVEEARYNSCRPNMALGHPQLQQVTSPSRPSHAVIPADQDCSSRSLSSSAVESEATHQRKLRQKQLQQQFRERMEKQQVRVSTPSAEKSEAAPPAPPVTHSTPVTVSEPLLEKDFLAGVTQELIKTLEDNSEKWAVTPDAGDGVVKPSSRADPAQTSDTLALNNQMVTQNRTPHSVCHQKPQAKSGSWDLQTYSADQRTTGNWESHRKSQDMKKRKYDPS
# DENV2 CPE: protects cells from dengue virus 2 cytopathic effect | DENV2-infected cells, cytopathic effect rescue, plate reader | CPE inhibition, % at 9.99 µM | hit rate 1.7% among 350,000; in the data active = CPE inhibition above about 20%, passing the limit was not always enough; inconclusive = no clear call, values can overlap the other calls; tested in BHK-21 cells;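 note: 0% = median of neutral control wells and 100% = median of positive control wells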
# FGF22 binding-2: FGF22 (human) binding in thermal shift. thermal shift activity, °C (ΔTm) at 38 µM. hit rate 2% among 1,000. recombinant FGF22 thermal shift, SYPRO orange fluorescence. shares compounds with FGF22 binding-1;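 active = fitted rise in melting shift crosses a set limit at or below the top valid dose tested; inconclusive = flat fit at mid-level activity, or a poor quality fit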
# SYPRO no-protein: compound-only SYPRO artifact for FGF22 binders; shares compounds with FGF22 binding-1; compound-only SYPRO orange thermal shift counter-screen, no protein; AC50, µM (series often up to 38 µM); hit rate 2% among 1,000;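 active = rising signal whose fitted curve reaches the 0.54 level within the top valid dose, showing a melting point, actives reach about 13 µM in these data; inactive = the rest, including activity in the opposite direction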; note: value is where the raw curve crosses a fixed level and not half-maximal
# * = called active by the depositor; i = inactive; u = inconclusive; x = not tested or not shown; ! = not confirmed by another sample; [ ] = dose if it differs, or a comment.
SMILES,ERAP1 HTS inh,MLL AF4-AF9 inh,FGF22 binding-1,RAD52 inh,DENV2 CPE,FGF22 binding-2,SYPRO no-protein
CC(C)C#Cc1cnc2c(c1)C(=O)N([C@@H](C)CO)C[C@H](C)[C@@H](CN(C)C(=O)c1cnccn1)O2,-6.0,-8.5,1.5*,10.7,-2.8,0.039[42 µM],i
COc1ccc2nc(C)cc(Nc3ccc(C(=O)O)cc3)c2c1,-1.5,x,x,-22.3,x,x,x
CC(=O)Nc1cccc(Oc2nc(NCC3CC3)nc3ccsc23)c1,-2.8,-5.4,-0.2,-8.6,-11.4,x,x
C[C@H](CO)N1C[C@H](C)[C@H](CN(C)C(=O)Nc2ccc3c(c2)OCO3)Oc2ccc(NC(=O)Nc3ccc4c(c3)OCO4)cc2C1=O,-4.0,2.2,-0.1,9.1,-13.3,x,x
O=C(N[C@@H]1C=C[C@H](CC(=O)N2CCCCC2)O[C@@H]1CO)c1cccc(F)c1,0.7,-19.8,1.3*,10.2,3.0,-0.043,i
CCc1ccc(NC(=O)NNC(=O)CCc2ccccc2)cc1,0.9,-2.3,-0.1,-1.8,7.9,x,x
O=C(NCC[C@H]1CC[C@@H](NC(=O)C2CCOCC2)[C@@H](CO)O1)Nc1ccc(Cl)cc1,2.5,-8.9,1.6*!,11.9,-0.8,0.331[42 µM],i
CCOc1ccc(NC(=O)CCC(=O)N/N=C/c2ccc3c(c2)OCO3)cc1,1.3,-0.2,-0.1,-9.8,-3.3,x,x
COc1ccc(-c2ccc([C@@H]3[C@@H](CO)N4CCCCN(C(=O)c5ccc(F)cc5)C[C@@H]34)cc2)cc1,1.1,-4.8,34.3*,-6.2,-5.3,0.089[42 µM],9.01µM*
CCC(=O)NC[C@@H]1[C@@H](c2ccc(C3=CCCCC3)cc2)[C@@H](CO)N1C(=O)C1CC1,0.7,-12.6,x,6.5,3.8,x,x
O=C(C[C@@H]1CC[C@@H]2[C@H](COC[C@H](O)CN2S(=O)(=O)c2ccc(F)cc2)O1)NCC1CC1,-1.1,1.2,-0.1,2.9,-4.5,x,x
CCNC(=O)[C@@H]1[C@@H](CO)[C@@H]2Cn3c(ccc(-c4cncnc4)c3=O)[C@@H]2N1C(=O)c1ccccc1F,0.7,0.6,0.1,-0.3,-4.3,x,x
CN1CCN(C(=O)C[C@H]2C=C[C@@H](NC(=O)c3ccc4c(c3)OCO4)[C@H](CO)O2)CC1,-1.3,-16.0,1.2*,-5.8,-5.1,0.143[42 µM],i
COc1ccc(-n2nnnc2/C=C\Nc2ccc(C)cc2)cc1,-4.0,1.7,24.7*,-37.7,-7.9,0.094,i
CCC(=O)N1CC2(C1)[C@@H](c1ccc(-c3cccc(OC)c3)cc1)[C@@H](CO)N2C(C)=O,1.5,-1.1,-0.5,-29.2,0.7,x,x
C[C@H]1CN([C@@H](C)CO)C(=O)c2c(c3ccccc3n2C)-c2ccccc2CO[C@@H]1CN(C)Cc1ccccc1C(F)(F)F,-7.3,0.6,x,5.9,-1.0,x,x
COc1ccc(S(=O)(=O)N/N=c2\oc3c(OC)cccc3cc2S(=O)(=O)c2ccc(C)cc2)cc1OC,-0.6,2.1,1.7*,-16.6,-4.0,-0.042,i
CCC(=O)Nc1ccc2c(c1)C(=O)N(C)[C@@H]1CC[C@@H](CC(=O)N[C@H](C)c3ccccc3)O[C@H]1CO2,2.0,-1.3,-0.1,2.8,9.8,x,x
C[C@@H]1CN([C@@H](C)CO)C(=O)Cc2cc(N(C)C)ccc2O[C@H]1CN(C)S(=O)(=O)c1cccs1,x,x,x,19.8,x,x,x
COC(=O)[C@@H]1CCCN1C(=O)CCc1nnc(CCc2c[nH]c3ccccc23)o1,-2.4,-0.2,0.3,-17.5,15.8,x,x
COCCNC(=O)[C@H]1[C@H](CO)[C@H]2Cn3c(ccc(-c4ccc(F)cc4)c3=O)[C@@H]1N2C(=O)NC(C)C,-3.1,1.6,14.0*,-5.2,-3.9,0.262[42 µM],i
COC(=O)[C@]1(C)N[C@H](c2ccc(-c3ccccc3)cc2)[C@@H]2C(=O)N(C)C(=O)[C@@H]21,-0.9,x,8.1*,-17.1,-9.2,-0.025,i
CCn1c(O)c(C=NCc2ccccc2)sc1=S,-0.3,x,2.9*,-29.8,3.4,0.112,i
C[C@@H]1CN([C@H](C)CO)C(=O)c2cccc(NC(=O)C3CC3)c2O[C@H]1CN(C)S(=O)(=O)c1cn(C)cn1,0.2,-0.6,0.0,9.8,-6.3,x,x
CCCC(=O)Nc1ccc2c(c1)C(=O)N(C)[C@@H]1CC[C@@H](CC(=O)NCCc3ccncc3)O[C@@H]1CO2,1.3,-0.9,-0.1,0.8,-2.0,x,x
SMILES,ERAP1 HTS inh,MLL AF4-AF9 inh,FGF22 binding-1,RAD52 inh,DENV2 CPE,FGF22 binding-2,SYPRO no-protein
C[C@@H]1CN([C@H](C)CO)S(=O)(=O)c2ccc(C#CC3CC3)cc2O[C@@H]1CN(C)C,-3.6,-6.8,-0.1,14.9,-2.2,x,x
Cc1ccc(S(=O)(=O)N[C@H]2CC[C@H](CCNC(=O)C3CCOCC3)O[C@H]2CO)cc1,3.3,-4.4,2.0*,16.6,8.1,0.441[42 µM],i
CCN1C(=O)c2cccc3c(S(=O)(=O)Nc4ccc(O)c(C(=O)O)c4)ccc1c23,2.1,-2.4,8.4*,-14.8,-0.2,0.045,i
COc1cccc(NC(=O)N[C@H]2C=C[C@@H](CC(=O)N3CCN(C)CC3)O[C@H]2CO)c1,1.1,0.2,2.3*,-2.2,2.8,0.125[42 µM],i
O=C(C[C@H]1CC[C@@H](NC(=O)Nc2cc(F)ccc2F)[C@@H](CO)O1)Nc1ccccc1,-2.1,6.4,0.2,6.2,5.7,x,x
CC(C)C#Cc1cnc2c(c1)C(=O)N([C@@H](C)CO)C[C@@H](C)[C@@H](CN(C)C(=O)c1cnccn1)O2,-7.3,-18.8,1.6*,14.6,-1.2,-0.002[42 µM],i
C#CCOCCOCCOCCNc1nc(N2CCN(C(=O)[C@H]([C@@H](C)CC)n3cc(CCC(=O)O)nn3)CC2)nc(N2CCN(C(=O)[C@H](CCCCN)n3cc(CCCC)nn3)CC2)n1,0.3,-3.7,-0.1,12.3,u,x,x
CN1C(=O)NC(NS(=O)(=O)c2ccc(N)cc2)(C(F)(F)F)C1=O (stereo not drawn),-8.2,0.1,3.8*,-36.8,17.5,0.101,i
O=C(Nc1ccc(Cl)cc1)N[C@H]1CC[C@H](CCNC(=O)c2cc(Cl)cc(Cl)c2)O[C@@H]1CO,-0.4,-4.0,2.5*,-8.4,-11.3,-0.298,i
C[C@H]1CN([C@@H](C)CO)S(=O)(=O)c2ccc(/C=C/c3ccccc3)cc2O[C@@H]1CN(C)Cc1ccc(C(=O)O)cc1,0.4,6.6,1.6*,-2.5,-6.7,0.062[42 µM],i
O=C(Nc1ccc(F)cc1)N1CC(=O)N2[C@H](C1)[C@@H](c1ccc(C#CC3CC3)cc1)[C@@H]2CO,-0.5,2.6,x,-20.8,-0.1,x,x
CCCNC(=O)C[C@@H]1CC[C@H]2[C@@H](COc3ccc(NS(=O)(=O)c4ccccc4C)cc3C(=O)N2C)O1,0.7,0.1,x,11.9,3.2,x,x
O=c1c2ccccc2[nH]c2ccc(F)cc12,-11.9,-5.4,1.5*,-9.6,-10.3,-0.051,i
